Assay [1] can be described thus: A CellTox Green Cytotoxicity Assay to monitor cytotoxicity in HEK293 cells - 32 hour (AID 1224881). Further: nearly all actives have a fitted effect of over 40% in size. An outline of the steps: (§1)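 Cells (HEK293, 600/well) and dye reagent are dispensed together. After 5 h at 37 C, 23 nL compound is pinned in. Plates stay at 37 C for 40 h with fluorescence read at 0h, 8h, 16h, 24h, 32h and 40h.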
Assay [2] in a line: A CellTox Green Cytotoxicity Assay to monitor cytotoxicity in HepG2 cells - 0 hour (AID 1224882). Further: nearly all actives have a fitted effect of over 35% in size. An outline of the steps:
(§2)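 Cells and non-lytic dye reagent are dispensed together (600 HepG2 cells/well) and incubated 5 h before DMSO compound transfer. Kinetic fluorescence is then recorded in the same wells during 40 h at 37 C.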

Assay [3] is described as follows: A CellTox Green Cytotoxicity Assay to monitor cytotoxicity in HepG2 cells - 32 hour (AID 1224883). Further: nearly all actives have a fitted effect of over 50% in size. An outline of the steps: as §2
Assay [4] in a line: qHTS RealTime-Glo MT Cell Viability Assay in HepG2 cells - 16 hour (AID 1224885). Further: nearly all actives have a fitted effect of over 50% in size. In outline:
(§3)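 HepG2 suspension premixed with RealTime-Glo reagents is plated at 600 cells per well and left 5 h at 37 C/5% CO2. Compounds in DMSO then go in, and bioluminescence reflecting viable cell number is recorded over 40 h.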

The nature of assay [5]: qHTS RealTime-Glo MT Cell Viability Assay in HEK293 cells - 24 hour (AID 1224886). Further: nearly all actives have a fitted effect of over 50% in size. Further: potency means the concentration at half of the fitted maximal effect. An outline of the steps:
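Reads taken at 0, 8, 16, 24, 32 and 40 h from the same wells. HEK293 cells (600/well) carried RealTime-Glo reagents from seeding, with compound added after a 5 h settle at 37 C.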
In general terms: In qHTS, concentration-response curves come from the screen itself.

Assay [6] in a line: qHTS RealTime-Glo MT Cell Viability Assay in HEK293 cells - 8 hour (AID 1224887). Further: nearly all actives have a fitted effect of over 50% in size. Further: potency means the concentration at half of the fitted maximal effect. In outline: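 Real-time viability in HEK293: signal arises when living cells convert a prosubstrate for NanoLuc in the medium, so luminescence tracks viable cell number. Compound (23 nL, DMSO) added 5 h post-seeding; kinetic reads at 0–40 h, 37 C.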
The nature of assay [7]: A CellTox Green Cytotoxicity Assay to monitor cytotoxicity in HEK293 cells - 16 hour (AID 1224888). Further: nearly all actives have a fitted effect of over 35% in size. An outline of the steps:
as §1

Assay [8] is described as follows: qHTS RealTime-Glo MT Cell Viability Assay in HepG2 cells - 0 hour (AID 1224889). Further: nearly all actives have a fitted effect of over 50% in size. An outline of the steps: as §3
Assay [9] is described as follows: A CellTox Green Cytotoxicity Assay to monitor cytotoxicity in HepG2 cells - 8 hour (AID 1224890). Further: nearly all actives have a fitted effect of over 45% in size. In outline:
as §2

Assay [10] in a line: qHTS assay to identify small molecule antagonists of the estrogen receptor alpha (ER-alpha) signaling pathway using the BG1 cell line in the presence of 0.1 nM 17-beta-estradiol - cell viability counter screen (AID 1259241). Further: nearly all actives have a fitted effect of over 40% in size. In outline:
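Cells were plated and left 24 hr, compounds in DMSO were pinned in, 17beta-estradiol was added to 0.1 nM final, and after 22 hr CellTiter-Fluor reagent was added for 30 min before fluorescence was read.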

Assay [11] is described as follows: qHTS assay to identify small molecule antagonists of the androgen receptor (AR) signaling pathway using the MDA cell line in the presence of 0.5 nM R1881 - cell viability counter screen (AID 1259242). Further: nearly all actives have a fitted effect of over 45% in size. An outline of the steps:
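Steps: plate MDA-kb2 cells, rest 5 hr at 37C without CO2; pin in compounds in DMSO; add R1881 to 0.5 nM final; incubate 16 hr; add CellTiter-Fluor, 30 min; read fluorescence.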

Assay [12] concerns the target Estrogen receptor (Homo sapiens) (UniProt P03372). Nature of the assay: qHTS assay to identify small molecule antagonists of the estrogen receptor alpha (ER-alpha) signaling pathway using the BG1 cell line in the presence of 0.1 nM 17-beta-estradiol (AID 1259244). Further: nearly all actives have a fitted effect of over 50% in size. In outline:
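Antagonist mode: compounds in DMSO are pinned onto VM7Luc4E2 reporter cells, 0.1 nM final 17beta-estradiol is added, and after 22 h at 37C luciferase luminescence is measured with ONE-Glo.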

The nature of assay [13]: qHTS assay to identify small molecule HDAC inhibitors (AID 1259364).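 Further: wild-type HCT-116 cells with endogenous class I/II HDAC activity; top concentration of the series differs between compounds; nearly all actives have a fitted effect of over 45% in size.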 An outline of the steps: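 Cells (HCT-116, wild type) are seeded at 1,500 per well, incubated overnight, treated with compound in DMSO for 2 hr, then developed with HDAC-Glo I/II reagent for 30 min at room temperature.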
Assay [14] is described as follows: qHTS assay to identify small molecule HDAC inhibitors - cell viability counter screen (AID 1259365). An outline of the steps:
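Counter screen in wild-type HCT-116 cells: compounds dissolved in DMSO are pin-transferred onto overnight-plated cells and left 2hr at 37C. ATP-based CellTiter-Glo luminescence then measures viable cells.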

The nature of assay [15]: qHTS assay to identify small molecule agonists of the sonic hedgehog signaling (Shh) pathway - cell viability counter screen (AID 1259366). Further: nearly all actives have a fitted effect of over 50% in size. In outline: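 Cells are plated at 2,000 per well and left 4hr at 37C, 5% CO2 before compound addition. After 23hr of treatment, CellTiter-Fluor reagent is added for 1hr at 37C and fluorescence is measured.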
A short description of assay [16]: qHTS assay to identify small molecule antagonists of the sonic hedgehog signaling (Shh) pathway - cell viability counter screen (AID 1259367). Further: nearly all actives have a fitted effect of over 55% in size. In outline: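 CellTiter-Fluor signal in conditioned medium-stimulated 3T3 Gli1-Luc cells, 23 hr compound exposure, 37C.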
A short description of assay [17]: qHTS assay to identify small molecule agonists of the sonic hedgehog signaling (Shh) pathway (AID 1259368; calls by dose curve;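 further: NIH/3T3-derived 3T3Gli1-Luc cells carrying a stable Gli1-driven firefly luciferase reporter; series mostly up to about 92 µM; nearly all actives have a fitted effect of over 15% in size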). In outline:
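Cells of a mouse NIH/3T3 clone stably expressing luciferase under the Gli1 transcriptional response element are exposed to test chemicals for 24 hr at 37 C. Pathway activation is detected as a rise in luminescence.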

A short description of assay [18]: A CellTox Green Cytotoxicity Assay to monitor cytotoxicity in HEK293 cells - 8 hour (AID 1224884). Further: nearly all actives have a fitted effect of over 35% in size. In outline: as §1
In assay [19] the target is Androgen receptor (Homo sapiens) (UniProt P10275). Nature of the assay: qHTS assay to identify small molecule antagonists of the androgen receptor (AR) signaling pathway using the MDA cell line in the presence of 0.5 nM R1881 (AID 1259243). In outline: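 Stably transfected MDA-kb2 cells express luciferase from an MMTV promoter bearing both AR and GR response elements. Compounds plus 0.5 nM R1881 (final) were incubated 16 hr at 37C without CO2, then luminescence measured.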
Sequence of Androgen receptor (Homo sapiens) (P10275 whole entry, looked up): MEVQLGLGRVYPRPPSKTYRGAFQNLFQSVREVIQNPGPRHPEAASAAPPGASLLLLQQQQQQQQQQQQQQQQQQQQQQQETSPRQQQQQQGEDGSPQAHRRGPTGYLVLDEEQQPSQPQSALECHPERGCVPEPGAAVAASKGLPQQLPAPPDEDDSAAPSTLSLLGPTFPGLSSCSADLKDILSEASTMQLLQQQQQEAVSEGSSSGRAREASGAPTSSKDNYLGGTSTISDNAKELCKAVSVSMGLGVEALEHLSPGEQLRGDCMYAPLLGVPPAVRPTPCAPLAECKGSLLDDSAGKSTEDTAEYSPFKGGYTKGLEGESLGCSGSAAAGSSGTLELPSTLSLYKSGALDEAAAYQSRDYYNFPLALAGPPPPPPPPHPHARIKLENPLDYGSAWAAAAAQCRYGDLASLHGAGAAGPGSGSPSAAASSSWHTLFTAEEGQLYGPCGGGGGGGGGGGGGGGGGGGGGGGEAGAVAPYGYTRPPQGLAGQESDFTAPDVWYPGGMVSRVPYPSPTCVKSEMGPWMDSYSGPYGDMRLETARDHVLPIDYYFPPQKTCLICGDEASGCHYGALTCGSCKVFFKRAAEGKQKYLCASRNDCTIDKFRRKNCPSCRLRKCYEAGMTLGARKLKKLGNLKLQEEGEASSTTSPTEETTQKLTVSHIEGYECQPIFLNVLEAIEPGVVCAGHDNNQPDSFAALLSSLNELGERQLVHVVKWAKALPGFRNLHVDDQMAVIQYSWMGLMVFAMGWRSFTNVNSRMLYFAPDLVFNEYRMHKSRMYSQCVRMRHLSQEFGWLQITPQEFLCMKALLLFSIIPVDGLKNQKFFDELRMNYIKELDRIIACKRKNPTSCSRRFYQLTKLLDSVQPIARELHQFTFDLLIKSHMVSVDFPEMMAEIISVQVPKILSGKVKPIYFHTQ

SMILES strings stand for the structures. Results filed as inconclusive are left out. The source made the active and inactive calls. Unless noted, the call rests on the fitted dose curve; in most records, active means well fitted curve in the direction sought with a large enough effect in the repeat runs; inconclusive means weak or mixed curves; inactive means no such curve, though single readings can be large; an effect the other way counts as inactive or inconclusive.

Sequence of Estrogen receptor (Homo sapiens) (P03372 whole entry, looked up): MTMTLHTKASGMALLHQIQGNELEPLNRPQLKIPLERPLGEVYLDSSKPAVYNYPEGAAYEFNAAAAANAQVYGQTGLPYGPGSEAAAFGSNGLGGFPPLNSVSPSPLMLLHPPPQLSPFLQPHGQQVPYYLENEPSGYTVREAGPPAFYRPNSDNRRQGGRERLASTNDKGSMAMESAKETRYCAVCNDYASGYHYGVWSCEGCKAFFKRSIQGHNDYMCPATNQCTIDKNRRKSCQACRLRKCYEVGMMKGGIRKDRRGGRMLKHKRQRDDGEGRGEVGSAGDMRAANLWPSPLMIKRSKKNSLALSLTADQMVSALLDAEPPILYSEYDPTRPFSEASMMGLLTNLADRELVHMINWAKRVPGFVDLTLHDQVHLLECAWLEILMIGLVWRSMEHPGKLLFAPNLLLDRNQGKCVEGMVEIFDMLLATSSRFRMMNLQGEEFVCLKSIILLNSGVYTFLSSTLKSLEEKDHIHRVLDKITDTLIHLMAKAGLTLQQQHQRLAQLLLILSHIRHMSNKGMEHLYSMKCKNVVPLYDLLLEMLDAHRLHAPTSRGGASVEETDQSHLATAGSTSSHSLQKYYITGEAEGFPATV

As for `COC(=O)c1c(C(F)F)nc(C(F)(F)F)c(C2=NCCS2)c1CC(C)C`, the Potency entry in assay [1], in assay [3], in [4], in assay [5], in assay [6] and in [7] was “inactive” each time. Also, the Potency result in [8], in assay [9], in assay [12], in assay [13], in assay [15] and in [16] was “inactive” throughout. In addition, the compound was called inactive in assay [2], in assay [10], in assay [11], in [14] and in assay [17].
Consider `OC(Cn1cncn1)(c1ccc(F)cc1)c1ccccc1F` (configuration not stated), for which the Potency result in assay [1], in assay [3], in [18], in assay [6], in assay [7] and in assay [8] was “inactive” each time. Also, the Potency entry in assay [9], in [12], in [13], in assay [15] and in [16] was “inactive” in each case. Also, the outcome in assay [2], in assay [10], in [11], in assay [14] and in [17] was inactive.
Consider `O=c1oc2ccccc2c(O)c1C1CCCc2ccccc21` (configuration not stated), for which the Potency entry in [1], in assay [3], in assay [18], in [5], in assay [6] and in [8] was “inactive” throughout. Further, the Potency result in assay [9], in [12], in [13], in assay [15] and in assay [16] was “inactive” throughout. The compound was called inactive in [2], in assay [10], in [11], in [14] and in [17].
As for `O=CNC(N1CCN(C(NC=O)C(Cl)(Cl)Cl)CC1)C(Cl)(Cl)Cl` (configuration not stated), the Potency result in [1], in [3], in assay [18], in assay [6], in assay [7] and in [8] was “inactive” each time. Also, the Potency result in assay [9], in assay [12], in [13], in assay [15] and in assay [16] was “inactive” each time. In addition, the compound was classed as inactive in assay [2], in assay [10], in assay [11], in assay [14] and in assay [17]. For the same compound, the Potency in assay [19] was 30.6 µM (active).
Regarding `CCOP(=S)(OCC)Oc1cc(-c2ccccc2)on1`, the Potency entry in assay [1], in [3], in assay [4], in [7], in assay [8] and in assay [9] was “inactive” throughout. Moreover, the Potency entry in assay [12], in assay [13], in assay [15] and in assay [16] was “inactive” each time. The compound was classed as inactive in assay [2], in [10], in assay [11], in [14] and in [17].
Consider `CCCCOC(=O)[C@@H](C)Oc1ccc(Oc2ccc(C#N)cc2F)cc1`, for which the Potency result in [1], in assay [3], in assay [18], in assay [4], in [7] and in assay [8] was “inactive” each time. Also, the Potency entry in [9], in assay [12], in assay [13], in assay [15] and in [16] was “inactive” each time. Further, the Potency was 19.4 µM (active) in assay [5] and 12.2 µM (active) in [6]. For the same compound, the outcome in assay [10], in [11], in [14] and in assay [17] was inactive.
On to `COc1cc(OC)nc(NC(=O)NS(=O)(=O)c2ncccc2C(=O)N(C)C)n1`, for which the Potency result in [1], in [3], in assay [18], in [4], in assay [5] and in assay [6] was “inactive” each time. The Potency result in assay [7], in assay [8], in [9], in [12], in assay [13] and in assay [15] was “inactive” each time. The outcome in assay [10], in assay [11], in [14] and in [17] was inactive.
As to `CCCCc1c(C)nc(NCC)[nH]c1=O`, the Potency entry in [1], in [18], in [8], in [9], in assay [12] and in assay [13] was “inactive” each time. The Potency result in assay [15] is “inactive”. For the same compound, the compound was called inactive in [2], in [10], in [11], in assay [14] and in assay [17]. The Potency in assay [6] was 21.9 µM (active).
Take `[As]#[In]`: the Potency entry in assay [1], in [18], in assay [4], in assay [6], in [7] and in [8] was “inactive” throughout. Also, the Potency result in assay [9], in assay [13], in assay [15] and in assay [16] was “inactive” each time. For the same compound, the outcome in assay [2], in assay [10], in [11], in [14] and in assay [17] was inactive.

Source of the values: PubChem BioAssay (Tox21).
